According to PubChem BioAssay (NCI):
This is part of a sample that, as a whole, favours compounds with a hit. Of some 83,000 tested, about 20% had one in any assay.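 Plates (96-well) were seeded with cells, treated with compound at one concentration, and incubated for 48 hours before percent growth was determined.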 Unmarked numbers belong to inactive results. Active and inactive are the calls of the source. How the source made its calls: active means growth percent below 10; inactive means the rest.

Assays:
Test in all cases: NCI-60 one-dose screen, 48 h (100 = growth as untreated, 0 = no growth, -100 = all killed)
Details in all cases: 10 µM
SR leukemia = system: SR leukemia
RPMI-8226 leukemia = system: RPMI-8226 leukemia
OVCAR-8 ovarian = system: OVCAR-8 ovarian
OVCAR-5 ovarian = system: OVCAR-5 ovarian
OVCAR-4 ovarian = system: OVCAR-4 ovarian
SK-OV-3 ovarian = system: SK-OV-3 ovarian
IGROV1 ovarian = system: IGROV1 ovarian
OVCAR-3 ovarian = system: OVCAR-3 ovarian
HS 578T breast = system: HS 578T breast
NCI/ADR-RES ovarian = system: NCI/ADR-RES ovarian

Compound	growth (SR leukemia)	growth (RPMI-8226 leukemia)	growth (OVCAR-8 ovarian)	growth (OVCAR-5 ovarian)	growth (OVCAR-4 ovarian)	growth (SK-OV-3 ovarian)	growth (IGROV1 ovarian)	growth (OVCAR-3 ovarian)	growth (HS 578T breast)	growth (NCI/ADR-RES ovarian)
Cc1cc(C)c2c(Nc3ncnc4c3sc3nc(C)cc(C)c34)n[nH]c2n1	94%	98.9%	97.8%	95.2%	86.3%	106%	120%	101%	105%	100%
CC1=CC2OC34COC3CC(OC(=O)C(F)(F)F)C4(C)C2(C)CC1 (stereo not given)	99.3%	101%	106%	101%	103%	102%	119%	118%	97.7%	105%
O=[N+]([O-])c1ccc2c(c1)Cc1cc(I)ccc1-2	92.4%	98.4%	118%	97%	117%	123%	104%	110%	101%	104%
CCCCCC(=O)N1c2ccccc2NC2=C(C(=O)CC(c3ccc(OC)c(OC)c3)C2)C1c1ccc(C(F)(F)F)cc1 (stereo not given)	51.8%	21.6%	47.1%	103%	41.8%	83.6%	63%	33.1%	78.7%	58.7%
O=C(O)CN1C(=O)C=CC1=O	109%	106%	108%	101%	115%	105%	100%	104%	107%	111%
COc1cccc2c1O/C(=C\c1ncc([N+](=O)[O-])n1C)C2=O	6.35% (active)	-8.69% (active)	-23.3% (active)	-9.04% (active)	7.16% (active)	-16.6% (active)	-17.7% (active)	-3.72% (active)	-24.3% (active)	-3.54% (active)
COc1cc(C2=Nc3c/c(=C\c4c(O)[nH]c5ccc(Cl)cc45)ccc3=N2)cc(OC)c1OC	-18% (active)	16.3%	-71.4% (active)	79.6%	-83.1% (active)	85.7%	49%	17.3%	-43.3% (active)	52.2%
Fc1ccc2[nH]c3c(NCCCN4CCOCC4)ncnc3c2c1	52.1%	46.4%	68.3%	85.6%	-38.6% (active)	33.4%	50.8%	59.7%	34.5%	72.7%
COc1cccc2c1C(=O)c1c(O)c3c(c(O)c1C2=O)C[C@@](O)(C(=O)COC(=O)c1cccnc1)C[C@@H]3OC1CC(N)C(O)C(C)O1 (stereo not given in full)	3.07% (active)	-29% (active)	-15.8% (active)	6.95% (active)	0.907% (active)	22.5%	-12.4% (active)	-9.51% (active)	-12.8% (active)	57%
Brc1ccc(-c2cn3ccnc3c(-c3ccc(Br)cc3)n2)cc1	13.4%	58.3%	51.6%	82.4%	62.2%	55.2%	55.8%	31.9%	61.1%	19.7%
COc1ccc(-c2cc(/C=C/C(=O)c3ccc(N)cc3)[nH]n2)cc1OC	10.3%	-12.6% (active)	15.2%	45%	24.4%	39%	29.1%	5.89% (active)	1.16% (active)	78.6%
Nc1ncncc1-c1ccc(F)cc1	127%	109%	107%	115%	107%	108%	110%	111%	113%	107%
O=c1ccc2nc(-c3ccccc3)nn(-c3ccccc3)c-2c1	-20.2% (active)	-8.63% (active)	-2.36% (active)	102%	-40.7% (active)	59.1%	2.66% (active)	-98.1% (active)	75.9%	96.2%
CCN(CC)CCn1c(=N)n(CC(O)c2ccc(Cl)c(Cl)c2)c2ccccc21 (stereo not given)	26.4%	68.1%	92.6%	102%	69%	92.3%	90.1%	96.7%	80.5%	88.6%
O=C1/C(=C/c2ccc(O)cc2O)N=C2SCCCN12	89.8%	103%	97.5%	92.9%	97.1%	102%	101%	98.6%	105%	98.7%
CCOC(=O)C(CCC1=NC(C)(C)CC(C)O1)C(=O)OCC (stereo not given)	68.6%	111%	85.5%	62.5%	90.6%	101%	96.2%	107%	95.3%	83%
COc1cc(C2C(C#N)=C(c3c[nH]c4ccccc34)Nc3nc(N)[nH]c(=O)c32)cc(OC)c1OC (stereo not given)	78.7%	98.2%	99.1%	96.8%	75.2%	80.6%	80.3%	21%	96%	100%
COc1ccc(-c2[nH]ncc2/C=C/c2cc(C(F)(F)F)[nH]c(=O)n2)cc1	71.9%	96.5%	102%	100%	93.6%	100%	93.1%	95.1%	106%	105%
CCCCCCCCCCCCCCCCCBr	92.7%	102%	106%	100%	111%	100%	103%	114%	91.9%	104%
COc1cc(-c2nc3ccc(C)cc3[nH]2)ccc1OCC(=O)N=Nc1c(O)[nH]c2ccccc12	-36.7% (active)	-54% (active)	-72.8% (active)	-32.4% (active)	-82.2% (active)	-3.57% (active)	-27.4% (active)	-94.5% (active)	-46.8% (active)	87.5%
C=CCOc1ccc2c(c1)CC=C1[C@@H]2CC[C@]2(C)C(=O)/C(=N/O)C[C@@H]12	23.9%	40.6%	91.2%	50.6%	73.3%	121%	97.1%	108%	99.2%	83.1%
COc1cccc(C2(C)Nc3ccccc3-c3nc4ccccc4n32)c1 (stereo not given)	87.7%	96.4%	105%	109%	112%	104%	101%	112%	112%	97%
Cc1ccc(S(=O)(=O)N2CCc3ccccc3CC2)cc1	84.8%	42.3%	79.2%	94.3%	44.8%	96.3%	104%	103%	109%	69.8%
Cn1c([N+](=O)[O-])cnc1C=C1C(=O)c2ccccc2C1=O	7.25% (active)	40.6%	7.11% (active)	61.3%	56.8%	54%	13.8%	38.1%	26.4%	44.5%
Cc1nc2sccn2c1-c1csc(Nc2cccc(Cl)c2C)n1	17.7%	45%	65.6%	77.9%	45.7%	79.1%	62%	64.3%	53.1%	41.6%
CCn1nc(-c2ccc(C(=O)OC)cc2)nc2c(=O)n(C)c(=O)nc1-2	7.67% (active)	61.2%	45.8%	105%	14.1%	9.16% (active)	87.4%	25.7%	35.6%	70%
COc1cc(-c2cc(-c3ccc(C)cc3)nc3nc(N)[nH]c(=O)c23)ccc1Oc1ccnc2cc(Cl)ccc12	50.9%	60.1%	79.5%	115%	66.3%	95.3%	77.9%	84.1%	91.2%	100%
